TDP1 block: TDP1 (human) enzyme inhibition; Q9NUW8; recombinant TDP1, AlphaScreen DNA substrate cleavage; Potency, µM (top dose mostly 130 µM), most hits filed as inhibitors; 350,000 compounds, 0.28% hits; AID 485290; also: nearly all actives have a fitted effect of over 40% in size
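Recombinant E. coli-expressed Tdp1 (1 nM) preincubated with compound 15 min at RT, then 5'-biotin/3'-phosphotyrosine-FITC DNA substrate (15 nM) added for 5 min. AlphaScreen beads (10 ug/ml) added, 10 min RT; tyrosine-FITC cleavage read as signal loss.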
Pol eta inh-1: inhibitors of human DNA polymerase eta; Q9Y253; Potency, µM (highest dose often 114 µM), most hits filed as inhibitors; recombinant Pol eta, fluorescent DNA replication assay; 390,000 compounds, 1.2% hits
Target sequence (Q9Y253 whole entry, looked up): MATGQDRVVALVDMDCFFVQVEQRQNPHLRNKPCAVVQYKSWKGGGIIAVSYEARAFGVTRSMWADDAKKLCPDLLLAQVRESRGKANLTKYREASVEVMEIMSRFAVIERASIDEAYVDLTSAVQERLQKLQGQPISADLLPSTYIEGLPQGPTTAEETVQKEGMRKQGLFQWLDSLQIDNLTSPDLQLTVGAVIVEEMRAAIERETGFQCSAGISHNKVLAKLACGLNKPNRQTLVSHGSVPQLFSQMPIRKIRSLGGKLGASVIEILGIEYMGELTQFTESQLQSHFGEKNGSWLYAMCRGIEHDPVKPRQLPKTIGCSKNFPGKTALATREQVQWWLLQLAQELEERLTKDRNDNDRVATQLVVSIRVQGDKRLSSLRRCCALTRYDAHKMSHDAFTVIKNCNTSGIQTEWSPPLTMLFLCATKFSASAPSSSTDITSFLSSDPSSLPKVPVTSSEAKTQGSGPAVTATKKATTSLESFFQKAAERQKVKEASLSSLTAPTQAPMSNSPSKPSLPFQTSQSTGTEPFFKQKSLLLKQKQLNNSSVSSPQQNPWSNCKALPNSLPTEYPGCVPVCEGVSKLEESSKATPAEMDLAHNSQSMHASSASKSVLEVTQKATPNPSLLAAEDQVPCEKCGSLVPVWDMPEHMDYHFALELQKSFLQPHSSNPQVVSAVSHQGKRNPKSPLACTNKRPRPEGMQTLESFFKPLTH
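Pol eta (10 nM) was preincubated with compounds for 15 min at room temperature, after which fluorescent replication substrate (50 nM final) was added to start the reaction. Fluorescence was read kinetically at 0 and 10 min.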
Pol kappa inh-1: inhibitors of human DNA polymerase kappa | Q9UBT6 | purified Pol kappa, fluorescent DNA synthesis assay, 10 min | Potency, µM (highest dose often 107 µM), actives largely listed as inhibitors | 400,000 compounds, 0.53% hits | AID 588579
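Enzyme at 10 nM met test compounds for 15 min at room temperature. Substrate addition (50 nM final) began the reaction, which was monitored by fluorescence at 0 and 10 min.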
Pol beta inh: inhibitors of human DNA polymerase beta | Pol beta primer extension/strand displacement, fluorescence kinetic | Potency, µM (titrated, usually from 114 µM), usual class: inhibitors | 340,000 compounds, 1.3% hits | AID 485314
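10 nM enzyme + cpd, 15 min RT; start with substrate 50 nM final; read 0 min and after 10 min RT. Corrected, normalized data; 4-parameter Hill curve fit.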
POLI inh: blocks human DNA polymerase iota activity | Q9UNA4 | Pol iota fluorescent replication assay, 10 min | Potency, µM (highest dose often 115 µM), most hits filed as inhibitors | 390,000 compounds, 1% hits | AID 588590
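Pol iota at 10 nM preincubated 15 min with compounds at room temperature; reaction started with fluorescent substrate, 50 nM final. Fluorescence read kinetically at 0 and 10 min; buffer-only wells as negative control.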
TbPGK inh: blocks T. brucei phosphoglycerate kinase; shares compounds with Pol kappa inh-1; TbPGK coupled GAPDH assay, Kinase-Glo luminescence; Potency, µM (top dose mostly 57.5 µM), actives largely listed as inhibitors; 500 compounds, 79% hits; AID 686980; also: nearly all actives have a fitted effect of over 65% in size
Pol iota confirm: Confirm cherry-picked inhibitors of human polymerase iota | shares compounds with Pol kappa inh-1 | Pol iota primer extension, TAMRA/BHQ fluorescence | Potency, µM, usual class: inhibitors | 1,500 compounds, 77% hits
Pol kappa inh-2: confirmation of human DNA polymerase kappa inhibitors. shares compounds with Pol eta inh-1. 920 compounds, 76% hits. Potency, µM, most hits filed as inhibitors. purified Pol-kappa, fluorescent strand-displacement substrate
Pol eta inh-2: confirmation of human DNA polymerase eta inhibitors; shares compounds with Pol eta inh-1; Pol eta primer extension, TAMRA/BHQ fluorescence, 10 min; Potency, µM, hits mostly inhibitors; 2,600 compounds, 64% hits; AID 720502
A number is an active result; i = inactive; ? = inconclusive; nt = no result given; [ ] = another dose, or the depositor's remark. An excerpt weighted towards active compounds, which were near 2.4% of everything screened. Calls follow the shape of the dose curve; as a rule, active = well fitted curve in the direction sought with a large enough effect; inconclusive = small, poorly fitted or top-dose-only effect, or another doubt; inactive = no such curve, though single readings can be large; an effect the other way counts as inactive or inconclusive.

SMILES	TDP1 block	Pol eta inh-1	Pol kappa inh-1	Pol beta inh	POLI inh	Pol iota confirm	Pol eta inh-2	others
Cc1ccc(C(=O)C=CNNC(=O)c2ccccc2)cc1	nt	i	i	i	i	nt	nt
O=C(c1cccc(-n2cccc2)c1)N1CCN(S(=O)(=O)c2ccccc2)CC1	nt	8.91µM	17.8µM	nt	8.91µM	4.23	8.49
Cc1ccn2c(=O)nc(SCC(=O)NCc3ccccc3Cl)nc2c1	nt	18µM	i	nt	56µM	67	60	Pol kappa inh-2=27
Oc1ccc(-c2csc(-c3cccnc3)n2)cc1O	nt	25µM	32µM	?	28µM	84	?
NS(=O)(=O)c1ccc(NC(=O)C2Cc3ccccc3CN2C(=O)c2ccco2)cc1 (stereo not drawn)	nt	20µM	79µM	28µM	20µM	?	67
CCOc1cc(/C=C2\C(=O)NN(c3ccccc3)C2=O)cc([N+](=O)[O-])c1O	?	15.8µM	44.7µM	20µM	11.2µM	?	30.1
Nc1ncc(N=Nc2cc(C(=O)O)ccc2Cl)s1	nt	13µM	79µM	?	7.9µM	60	21
CCOc1ccc(-n2c(SCC(=O)Nc3cc(C)ccc3C)nc3c([nH]c4ccccc43)c2=O)cc1	i	i	i	i	i	nt	nt
O=C(O)c1ccc(N=C2SCC(=O)N2Cc2ccccc2)cc1	i	i	i	i	i	nt	nt
O=C(C[n+]1ccncc1)c1ccc2ccccc2c1	nt	nt	i	nt	i	nt	nt
Cc1ccc2oc(-c3ccccc3C(=O)O)cc(=O)c2c1	i	i	i	?	i	nt	nt
CCOc1ccccc1CNc1nc2ccccc2n1C	i	i	i	i	i	nt	nt
O=S(=O)(c1ccc2nc(-c3ccco3)c(-c3ccco3)nc2c1)N1CCOCC1	i	14µM	?	28µM	?	42	24	Pol kappa inh-2=9.5
Cc1c(Cl)cnc(NC(=O)COC(=O)c2ccc3c(c2)OCO3)c1Cl	i	?	i	i	i	nt	nt
Cc1ccc(NC(=O)CN2C(=O)N/C(=C\c3cccn3-c3ccc(C(=O)NS(C)(=O)=O)cc3)C2=O)cc1	nt	nt	nt	nt	nt	nt	?
CC(C)(C)c1cc[n+](C2=C([O-])c3ccccc3C(=O)/C2=N\S(=O)(=O)c2cccs2)cc1	i	i	i	i	?	nt	nt
O=C(O)c1ccc2nc(-c3ccco3)c(-c3ccco3)nc2c1	i	3.5µM	22µM	3.5µM	?	4.7	3.8
Cc1ccccc1NC(=O)CN1C(=O)S/C(=C\c2cccn2-c2cccc(C(=O)O)c2)C1=O	50µM	3.5µM	25µM	i	?	42	48
COc1ccc(C(=O)OCc2cc(=O)n3nc(-c4cccs4)sc3n2)cc1	i	?	i	?	?	nt	?
COc1cc(O)c(C=NN2C(=O)CSC2=S)c(OC)c1	nt	i	nt	nt	nt	nt	nt
O=C(CN1C(=O)N/C(=C\c2cccn2-c2cccc(C(=O)O)c2)C1=O)Nc1ccc(Cl)cc1	nt	nt	nt	nt	nt	60	?
O=C(c1cccc(-n2cccc2)c1)N1CCN(S(=O)(=O)c2c(F)cccc2F)CC1	i	20µM	?	?	22.4µM	67	75.7
CC(C)(C)n1ncc2c(=O)n(Cc3c(F)ccc(Cl)c3Cl)cnc21	nt	nt	i	nt	i	nt	nt
CC(=O)Nc1ccc2c(COC(=O)CC3Sc4ccccc4NC3=O)cc(=O)oc2c1 (stereo not drawn)	20µM	20µM	35µM	7.9µM	?	60	48
COc1cc(/C=C2\C(=O)NN(c3ccccc3)C2=O)cc([N+](=O)[O-])c1O	?	12.6µM	?	12.6µM	12.6µM	37.7	26.9
SMILES	TDP1 block	Pol eta inh-1	Pol kappa inh-1	Pol beta inh	POLI inh	Pol iota confirm	Pol eta inh-2	others
Nc1cccc2c(O)cc(S(=O)(=O)O)cc12	nt	2.82µM	8.91µM	nt	3.16µM	6.7	6.01	TbPGK inh=5.17µM;Pol kappa inh-2=2.67
O=C(CN1C(=O)N/C(=C\c2cccn2-c2cccc(C(=O)O)c2)C1=O)Nc1cccc(Cl)c1	nt	nt	nt	nt	nt	nt	nt	Pol kappa inh-2=?
Cc1ccccc1C1=C/C(=C(\SS/C(C(=O)c2ccc(OCC(=O)O)c(Cl)c2Cl)=C2\C=C(c3ccccc3C)SS2)C(=O)c2ccc(OCC(=O)O)c(Cl)c2Cl)SS1	nt	14.1µM	79.4µM	nt	?	37.7	23.9	Pol kappa inh-2=16.8
COc1ccc(NC(=O)c2cc3c(C)nn(-c4ccccc4)c3s2)c(OC)c1	nt	i	i	i	i	nt	nt
CCOc1ccc2nc(Cl)c(C3CC(c4ccc(OC)cc4)=NN3S(C)(=O)=O)cc2c1 (stereo not drawn)	i	?	?	i	?	?	76	Pol kappa inh-2=75
CC1=NOC(=O)/C1=C\c1ccc(-c2ccc(Cl)cc2Cl)o1	i	14µM	i	40µM	25µM	?	?
CCOC(=O)c1nc2sc(C)c(C)c2c(=O)[nH]1	i	i	i	i	i	nt	nt
COc1ccccc1NC(=O)Cn1cncc1-c1ccc([N+](=O)[O-])cc1	i	i	i	i	?	nt	nt
O=C(O)COc1ccccc1/C=N/NC(=O)/C(=C\c1ccc2c(c1)OCO2)NC(=O)c1ccccc1	i	?	i	i	?	42	?
CCn1c(C)cc(/C=C2\NC(=O)N(CC(=O)Nc3ccc(F)cc3)C2=O)c1C	i	i	i	i	i	nt	nt
Cn1cncc1C#Cc1ccc2cc(C(C)(C)O)oc(=O)c2c1	i	i	i	nt	i	nt	nt
CC(C)NC(=O)C(=O)Nc1cc2c3c(c1)CCC(=O)N3CCC2	i	i	i	i	i	nt	nt

Screens as filed in PubChem BioAssay.
